# PubChem BioAssay
# Activity calls are given as the source filed them.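 How the source made its calls, unless noted: active means visual image review flags a hit and inhibition of aggregation exceeds 20%; inconclusive means visual hit but inhibition at or below 20%; inactive means no hit on visual image review.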
# Assay: inhibitors of TNFa-induced NFkB p65 translocation, primary screen, imaging, HUVEC, MLSMR starter and 10KST1 sets (AID 438;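 active means inhibition above 20% together with a positive visual image hit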;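 further: compound added about 3h40 before a 20 min TNFalpha stimulation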;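 on inhibition: signal is the nuclear over cytoplasmic p65 intensity ratio per well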)
# Settings: HUVEC TNFa-induced p65 nuclear translocation; cell count: measured here: nuclei count (cytotoxicity indicator), at 2.08 µM; inhibition: at 2 µM, stronger effect = higher value, 0% TNFa-plus-vehicle, 100% no-TNFa wells
Compound,inhibition,cell count
COC(=O)C1C2C=CC3(CN(CC4CCCO4)C(=O)C13)O2 (stereo not given),4% (inactive),504
N#Cc1c(-c2ccc3c(c2)OCO3)csc1N,-4.7% (inactive),584
CCN(CC(=O)Nc1ccc2c(c1)CCC2)Cc1nc2ccccc2c(=O)[nH]1,1.3% (inactive),382
O=C(Nc1ccncc1)c1cc2ccccc2o1,2.1% (inactive),165
COc1cc(C(=O)NCC(=O)OCC(=O)c2ccc[nH]2)cc(OC)c1OC,-23% (inactive),383
Cc1cc(C(=O)COC(=O)CCc2nc3ccccc3s2)c(C)n1C,-10.5% (inactive),170
O=C1c2ccccc2C(=O)N1c1cccc(-c2nc3ccccc3o2)c1,7.6% (inactive),464
Cc1ccc2[nH]c3c(c2c1)CN(C(=O)CN1CCN(c2cccc(C)c2C)CC1)CC3,6.2% (inactive),392
CN(CCNC(=O)c1ccc(N2CCCC2=O)cc1)CCc1ccccc1,-24% (inactive),624
Cc1cccc(-n2ncc3c(NCc4cccs4)ncnc32)c1,6.7% (inactive),667
COc1ccccc1C1N(c2ccc(F)cc2)C(=O)C2CCCN21 (stereo not given),-3.9% (inactive),429
COCC(=O)n1nc(NCc2ccc(OC)cc2)nc1NCc1ccc(OC)cc1,2% (inactive),614
O=C(CSc1nc2ccccc2o1)N1CCN(C(=O)c2ccco2)CC1,-11.5% (inactive),595
Cc1nn(Cc2ccccc2)c(C)c1NC(=O)c1cc(-c2ccco2)on1,-8.1% (inactive),408
O=C(COc1ccc(F)cc1)Nc1ccc(-n2cnnn2)cc1,1.1% (inactive),568
Cc1cc(NC(=O)CSc2nc3c(c(-c4cccnc4)c2C#N)CCC3)no1,-2.9% (inactive),595
O=C1C2CCCN2C(c2ccccc2)N1c1ccc(Cl)cc1 (stereo not given),5.5% (inactive),374
COC(=O)c1ccccc1NC(=O)CN1CCC(n2nnc3cc(F)ccc32)CC1,6% (inactive),488
Cc1nn(-c2ccccc2)c2[nH]c(C(F)(F)F)cc(=O)c12,0.7% (inactive),364
Cc1ccc(S(=O)(=O)N2CCN(C(=O)N3CCOCC3)C2C)cc1 (stereo not given),7.3% (inactive),469

Compound,inhibition,cell count
O=C(CCC(=O)OCC(=O)c1ccccc1)NC1CCCCC1,1.2% (inactive),449
COc1cccc(Nc2nnc(SCC(=O)N3CC(C)OC(C)C3)s2)c1 (stereo not given),4.8% (inactive),448
O=C(NCc1ccco1)c1cccc(S(=O)(=O)N2CCCCC2)c1,-3.6% (inactive),323
CSc1ccc(-c2cc(=O)c3ccccc3o2)cc1,-10.5% (inactive),620
CCN(CC)C(c1ccc(C)cc1)c1nnnn1C1CCCCC1 (stereo not given),-6.7% (inactive),438
Cc1nonc1NC(=O)c1ccccc1Br,9.6% (inactive),620
Cc1cc(NC(=O)Cc2c(F)cccc2Cl)no1,-1.1% (inactive),586
Cc1cc(C)nc(SCc2nnc(SCC(=O)Nc3ncc(C)s3)n2Cc2ccco2)n1,3% (inactive),422
CSc1ccccc1NC(=O)CN(c1ccccc1)S(=O)(=O)N(C)C,-0.8% (inactive),429
Cc1cc(NC(=O)C(C)(C)C)no1,-8.7% (inactive),507
O=C(c1nn2cccnc2c1Cl)N1CCN(c2ccccc2)CC1,3.6% (inactive),344
Cc1ccc(NC(=O)COC(=O)c2ccn(C)n2)cc1,-2.1% (inactive),521
COCCCN1C(=O)C(O)=C(C(C)=O)C1c1ccccn1 (stereo not given),-1.7% (inactive),686
CN(C)c1nc(Oc2ccc(N)cc2)nc(N(C)C)n1,2.1% (inactive),362
CC(=O)NCCc1ccc(S(=O)(=O)NCc2ccc3c(c2)OCO3)cc1,-12.3% (inactive),587
N#Cc1c(N)oc(-c2cccs2)c1-c1cccs1,2.6% (inactive),508
O=c1c2cnn(-c3ccccc3)c2ncn1/N=C/c1ccncc1,-7.8% (inactive),476
Cc1c(Cl)cccc1NC(=O)CCN1CCCCCC1,14.6% (inactive),221
CCNc1ccc(S(=O)(=O)C(F)(F)F)cc1NC(=O)C12CCC(CC1)C2,2.5% (inactive),380
O=C(CSc1n[nH]c(=O)[nH]c1=O)c1ccccc1,-5.6% (inactive),486

# Assay: inhibitors of mutant huntingtin aggregation, primary screen, imaging, exon1htt(103Q)mCFP cells, high-content imaging (AID 483);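 further: compound exposure lasted 3 days before fixation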;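 on nuclei count: percent of the per-plate median nuclei count of sample wells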
# Settings: exon1htt(103Q)mCFP cell line, aggregate imaging, at 2 µM; inhibition of aggregation: stronger effect = higher value; nuclei count: measured here: cell count, toxicity
Compound,inhibition of aggregation,nuclei count
COC(=O)C1C2C=CC3(CN(CC4CCCO4)C(=O)C13)O2 (stereo not given),-7.3% (inactive),111%
N#Cc1c(-c2ccc3c(c2)OCO3)csc1N,7.8% (inactive),94%
CCN(CC(=O)Nc1ccc2c(c1)CCC2)Cc1nc2ccccc2c(=O)[nH]1,-17.4% (inactive),102%
O=C(Nc1ccncc1)c1cc2ccccc2o1,35.8% (inactive),101%
COc1cc(C(=O)NCC(=O)OCC(=O)c2ccc[nH]2)cc(OC)c1OC,10.7% (inactive),101%
Cc1cc(C(=O)COC(=O)CCc2nc3ccccc3s2)c(C)n1C,14.2% (inactive),108%
O=C1c2ccccc2C(=O)N1c1cccc(-c2nc3ccccc3o2)c1,4% (inactive),104%
Cc1ccc2[nH]c3c(c2c1)CN(C(=O)CN1CCN(c2cccc(C)c2C)CC1)CC3,22.7% (inactive),75.3%
CN(CCNC(=O)c1ccc(N2CCCC2=O)cc1)CCc1ccccc1,17.8% (inactive),84.6%
Cc1cccc(-n2ncc3c(NCc4cccs4)ncnc32)c1,0.1% (inactive),99.5%
COc1ccccc1C1N(c2ccc(F)cc2)C(=O)C2CCCN21 (stereo not given),7.1% (inactive),84.3%
COCC(=O)n1nc(NCc2ccc(OC)cc2)nc1NCc1ccc(OC)cc1,-19.7% (inactive),101%
O=C(CSc1nc2ccccc2o1)N1CCN(C(=O)c2ccco2)CC1,9.6% (inactive),102%
Cc1nn(Cc2ccccc2)c(C)c1NC(=O)c1cc(-c2ccco2)on1,-15.5% (inactive),101%
O=C(COc1ccc(F)cc1)Nc1ccc(-n2cnnn2)cc1,34.2% (inactive),90.5%
Cc1cc(NC(=O)CSc2nc3c(c(-c4cccnc4)c2C#N)CCC3)no1,0.1% (inactive),96.3%
O=C1C2CCCN2C(c2ccccc2)N1c1ccc(Cl)cc1 (stereo not given),-14.7% (inactive),99.5%
COC(=O)c1ccccc1NC(=O)CN1CCC(n2nnc3cc(F)ccc32)CC1,-5.5% (inactive),103%
Cc1nn(-c2ccccc2)c2[nH]c(C(F)(F)F)cc(=O)c12,17.9% (inactive),103%
Cc1ccc(S(=O)(=O)N2CCN(C(=O)N3CCOCC3)C2C)cc1 (stereo not given),12.7% (inactive),102%

Compound,inhibition of aggregation,nuclei count
O=C(CCC(=O)OCC(=O)c1ccccc1)NC1CCCCC1,1.6% (inactive),95%
COc1cccc(Nc2nnc(SCC(=O)N3CC(C)OC(C)C3)s2)c1 (stereo not given),14.5% (inactive),73.5%
O=C(NCc1ccco1)c1cccc(S(=O)(=O)N2CCCCC2)c1,-3.2% (inactive),112%
CSc1ccc(-c2cc(=O)c3ccccc3o2)cc1,-54.9% (inactive),8.7%
CCN(CC)C(c1ccc(C)cc1)c1nnnn1C1CCCCC1 (stereo not given),37.1% (inactive),85.4%
Cc1nonc1NC(=O)c1ccccc1Br,28.1% (inactive),96.4%
Cc1cc(NC(=O)Cc2c(F)cccc2Cl)no1,-15.9% (inactive),99.9%
Cc1cc(C)nc(SCc2nnc(SCC(=O)Nc3ncc(C)s3)n2Cc2ccco2)n1,7.1% (inactive),98.6%
CSc1ccccc1NC(=O)CN(c1ccccc1)S(=O)(=O)N(C)C,1.4% (inactive),96%
Cc1cc(NC(=O)C(C)(C)C)no1,-18% (inactive),118%
O=C(c1nn2cccnc2c1Cl)N1CCN(c2ccccc2)CC1,-7.7% (inactive),80.1%
Cc1ccc(NC(=O)COC(=O)c2ccn(C)n2)cc1,-15.4% (inactive),89.1%
COCCCN1C(=O)C(O)=C(C(C)=O)C1c1ccccn1 (stereo not given),-2% (inactive),116%
CN(C)c1nc(Oc2ccc(N)cc2)nc(N(C)C)n1,15.5% (inactive),94.2%
CC(=O)NCCc1ccc(S(=O)(=O)NCc2ccc3c(c2)OCO3)cc1,-24.8% (inactive),89.5%
N#Cc1c(N)oc(-c2cccs2)c1-c1cccs1,-9.8% (inactive),93.1%
O=c1c2cnn(-c3ccccc3)c2ncn1/N=C/c1ccncc1,3.3% (inactive),119%
Cc1c(Cl)cccc1NC(=O)CCN1CCCCCC1,-8.7% (inactive),90.4%
CCNc1ccc(S(=O)(=O)C(F)(F)F)cc1NC(=O)C12CCC(CC1)C2,-4.3% (inactive),108%
O=C(CSc1n[nH]c(=O)[nH]c1=O)c1ccccc1,6.7% (inactive),82%
